# Measurements reported in the supplement of paper PMC8728848.
# The entries come from a sample that favours the strongest signals as a whole.
# Experiments:
# Test in all cases: glycan array binding signal (z-score within array); higher = stronger binding
# Details in all cases: glycan notation: IUPAC condensed, linker removed
# [1] = target: Fuc(a1-2)Gal(b1-3)GlcNAc
# How it was run: (§1)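 Glycan array binding is given as a within-array Z-score, which can be read as non-binding when negative. The arrays, 3228 of them, came from the Consortium for Functional Glycomics database and were retained only where the protein sequence was available. Z-scores were averaged across arrays of the same protein sequence at different concentrations or buffers and across linkers.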
# [2] = target: Fuc(a1-2)Gal(b1-3)GlcNAc(b1-2)Man(a1-3)[Fuc(a1-2)Gal(b1-3)GlcNAc(b1-2)Man(a1-6)]Man(b1-4)GlcNAc(b1-4)GlcNAc
# How it was run: as §1
# [3] = target: Fuc(a1-2)Gal(b1-3)[Fuc(a1-4)]GlcNAc(b1-3)[Gal(b1-4)GlcNAc(b1-6)]Gal(b1-4)Glc
# How it was run: as §1
# [4] = target: Fuc(a1-2)Gal(b1-4)GlcNAc(b1-3)GalNAc
# How it was run: as §1
# [5] = target: Fuc(a1-2)[Gal(a1-3)]Gal(b1-4)[Fuc(a1-3)]GlcNAc(b1-3)GalNAc
# How it was run: as §1
# [6] = target: Fuc(a1-3)[Gal(b1-4)]GlcNAc6S
# How it was run: as §1
# [7] = target: Gal(a1-3)Gal
# How it was run: as §1
# [8] = target: Gal(a1-3)Gal(b1-3)GlcNAc(b1-2)Man(a1-3)[Gal(a1-3)Gal(b1-3)GlcNAc(b1-2)Man(a1-6)]Man(b1-4)GlcNAc(b1-4)GlcNAc
# How it was run: as §1
# [9] = target: Gal(a1-4)Gal(b1-3)GlcNAc(b1-2)Man(a1-3)[Gal(a1-4)Gal(b1-3)GlcNAc(b1-2)Man(a1-6)]Man(b1-4)GlcNAc(b1-4)GlcNAc
# How it was run: as §1
# [10] = target: Gal(b1-3)GlcNAc(a1-3)Gal(b1-4)GlcNAc
# How it was run: as §1
# [11] = target: Gal(b1-3)GlcNAc(b1-2)Man(a1-3)[Gal(b1-3)GlcNAc(b1-2)Man(a1-6)]Man(b1-4)GlcNAc(b1-4)[Fuc(a1-6)]GlcNAc
# How it was run: as §1
# [12] = target: Gal(b1-3)GlcNAc(b1-3)Gal(b1-4)GlcNAc(b1-3)Gal(b1-4)GlcNAc(b1-2)[Gal(b1-3)GlcNAc(b1-3)Gal(b1-4)GlcNAc(b1-3)Gal(b1-4)GlcNAc(b1-6)]Man(a1-6)[Gal(b1-3)GlcNAc(b1-3)Gal(b1-4)GlcNAc(b1-3)Gal(b1-4)GlcNAc(b1-2)Man(a1-3)]Man(b1-4)GlcNAc(b1-4)[Fuc(a1-6)]GlcNAc
# How it was run: as §1
# [13] = target: Gal(b1-3)GlcNAc(b1-6)GalNAc
# How it was run: as §1
# [14] = target: Gal(b1-3)[Neu5Ac(a2-6)]GalNAc
# How it was run: as §1
# [15] = target: Gal(b1-4)GlcNAc(b1-2)[Gal(b1-4)GlcNAc(b1-6)]Man(a1-6)[GlcNAc(b1-4)][Gal(b1-4)GlcNAc(b1-2)Man(a1-3)]Man(b1-4)GlcNAc(b1-4)GlcNAc
# How it was run: as §1
# [16] = target: Gal(b1-4)GlcNAc(b1-3)Gal(b1-4)GlcNAc(b1-3)Gal(b1-4)GlcNAc
# How it was run: as §1
# [17] = target: Gal(b1-4)GlcNAc(b1-3)Gal(b1-4)GlcNAc(b1-3)Gal(b1-4)GlcNAc(b1-2)Man(a1-3)[Gal(b1-4)GlcNAc(b1-3)Gal(b1-4)GlcNAc(b1-3)Gal(b1-4)GlcNAc(b1-2)Man(a1-6)]Man(b1-4)GlcNAc(b1-4)GlcNAc
# How it was run: as §1
# [18] = target: Gal(b1-4)GlcNAc(b1-3)Gal(b1-4)GlcNAc(b1-3)Gal(b1-4)GlcNAc(b1-2)Man(a1-3)[Gal(b1-4)GlcNAc(b1-3)Gal(b1-4)GlcNAc(b1-3)Gal(b1-4)GlcNAc(b1-2)Man(a1-6)]Man(b1-4)GlcNAc(b1-4)[Fuc(a1-6)]GlcNAc
# How it was run: as §1
# [19] = target: Gal(b1-4)GlcNAc(b1-3)Gal(b1-4)GlcNAc(b1-3)Gal(b1-4)GlcNAc(b1-3)Gal(b1-4)GlcNAc(b1-2)Man(a1-3)[Gal(b1-4)GlcNAc(b1-3)Gal(b1-4)GlcNAc(b1-3)Gal(b1-4)GlcNAc(b1-3)Gal(b1-4)GlcNAc(b1-2)Man(a1-6)]Man(b1-4)GlcNAc(b1-4)GlcNAc
# How it was run: as §1
# [20] = target: Gal(b1-4)GlcNAc(b1-3)Gal(b1-4)GlcNAc(b1-3)Gal(b1-4)GlcNAc(b1-3)Gal(b1-4)GlcNAc(b1-3)Gal(b1-4)GlcNAc(b1-2)Man(a1-3)[Gal(b1-4)GlcNAc(b1-3)Gal(b1-4)GlcNAc(b1-3)Gal(b1-4)GlcNAc(b1-3)Gal(b1-4)GlcNAc(b1-3)Gal(b1-4)GlcNAc(b1-2)Man(a1-6)]Man(b1-4)GlcNAc(b1-4)[Fuc(a1-6)]GlcNAc
# How it was run: as §1
# [21] = target: Gal3S(b1-3)[Fuc(a1-4)]GlcNAc
# How it was run: as §1
# [22] = target: GlcA(b1-3)Gal
# How it was run: as §1
# [23] = target: GlcNAc(a1-4)Gal(b1-4)GlcNAc
# How it was run: as §1
# [24] = target: GlcNAc(b1-3)Gal(b1-4)GlcNAc(b1-3)Gal(b1-4)GlcNAc(b1-3)Gal(b1-4)GlcNAc(b1-3)Gal(b1-4)GlcNAc(b1-2)Man(a1-3)[GlcNAc(b1-3)Gal(b1-4)GlcNAc(b1-3)Gal(b1-4)GlcNAc(b1-3)Gal(b1-4)GlcNAc(b1-3)Gal(b1-4)GlcNAc(b1-2)Man(a1-6)]Man(b1-4)GlcNAc(b1-4)GlcNAc
# How it was run: as §1
# [25] = target: Kdn(a2-3)Gal(b1-3)GalNAc
# How it was run: as §1
# [26] = target: Man(a1-2)Man(a1-3)[Man(a1-6)]Man(a1-6)[Man(a1-2)Man(a1-3)]Man(b1-4)GlcNAc(b1-4)GlcNAc
# How it was run: as §1
# [27] = target: Man(a1-3)[Man(a1-6)]Man(a1-6)[Man(a1-3)]Man(b1-4)GlcNAc(b1-4)GlcNAc
# How it was run: as §1
# [28] = target: Neu5Ac(a2-3)Gal(b1-3)[Neu5Ac(a2-6)]GalNAc
# How it was run: as §1
# [29] = target: Neu5Ac(a2-3)Gal(b1-4)GlcNAc(b1-2)Man(a1-3)[Neu5Ac(a2-6)Gal(b1-4)GlcNAc(b1-2)Man(a1-6)]Man(b1-4)GlcNAc(b1-4)GlcNAc
# How it was run: as §1
# [30] = target: Neu5Ac(a2-3)Gal(b1-4)GlcNAc(b1-3)Gal(b1-4)GlcNAc(b1-3)Gal(b1-4)GlcNAc(b1-2)Man(a1-3)[Neu5Ac(a2-3)Gal(b1-4)GlcNAc(b1-3)Gal(b1-4)GlcNAc(b1-3)Gal(b1-4)GlcNAc(b1-2)Man(a1-6)]GalNAc
# How it was run: as §1
# [31] = target: Neu5Ac(a2-3)Gal(b1-4)[Fuc(a1-3)]GlcNAc6S
# How it was run: as §1
# [32] = target: Neu5Ac(a2-6)Gal(b1-4)GlcNAc(b1-3)Gal(b1-4)GlcNAc(b1-3)Gal(b1-4)GlcNAc(b1-2)Man(a1-3)[Neu5Ac(a2-6)Gal(b1-4)GlcNAc(b1-3)Gal(b1-4)GlcNAc(b1-3)Gal(b1-4)GlcNAc(b1-2)Man(a1-6)]GalNAc
# How it was run: as §1
# [33] = target: Neu5Ac(a2-8)Neu5Ac(a2-3)Gal(b1-3)GalNAc(b1-4)[Neu5Ac(a2-8)Neu5Ac(a2-3)]Gal(b1-4)Glc
# How it was run: as §1
# [34] = target: Neu5Gc(a2-8)Neu5Gc(a2-6)Gal(b1-4)GlcNAc
# How it was run: as §1
binder,measurement,setting,value
"HA-61200 (Pseudomonas aeruginosa), Q02SP8_PSEAB (protein) MNKCYALVWNVSQGCWNVVSEGSRRRGKPAGAKAAIASVLALLGATALAPAYALPSGGTVVGGSANGEIHLSGGNSLSVNQKVDKLIANWDSFSVAAGERVIFNQPSSSSIALNRVIGTKASDIQGRIDANGQVFLVNPNGVLFGRGAQVNVGGLVASTLDITDAEFNGNSSRYRFTGPSTNGVLNHGGAITAAEGGSIALLGAQVDNRGTVLAQMGGVGLGAGSDLTLNFDGNKLLDIRVDAGVANALASNGGLLKADGGRVLMAARTANALLNTVVNSQGAIEARSLRGKNGRIVLDG",glycan array binding signal (z-score),[1],-1.2
same,glycan array binding signal (z-score),[2],4.52
same,glycan array binding signal (z-score),[3],0.396
same,glycan array binding signal (z-score),[4],-0.278
same,glycan array binding signal (z-score),[5],1.01
same,glycan array binding signal (z-score),[6],1.51
same,glycan array binding signal (z-score),[7],-0.38
same,glycan array binding signal (z-score),[8],5.54
same,glycan array binding signal (z-score),[9],9.66
same,glycan array binding signal (z-score),[10],-0.012
same,glycan array binding signal (z-score),[11],5.22
same,glycan array binding signal (z-score),[12],2.44
same,glycan array binding signal (z-score),[13],0.257
same,glycan array binding signal (z-score),[14],-0.393
same,glycan array binding signal (z-score),[15],0.379
same,glycan array binding signal (z-score),[16],-0.492
same,glycan array binding signal (z-score),[17],3.1
same,glycan array binding signal (z-score),[18],3.46
same,glycan array binding signal (z-score),[19],5.18
same,glycan array binding signal (z-score),[20],2.6
same,glycan array binding signal (z-score),[21],0.232
same,glycan array binding signal (z-score),[22],-0.781
same,glycan array binding signal (z-score),[23],-0.006
same,glycan array binding signal (z-score),[24],0.298
same,glycan array binding signal (z-score),[25],-0.393
same,glycan array binding signal (z-score),[26],-0.706
same,glycan array binding signal (z-score),[27],1.41
same,glycan array binding signal (z-score),[28],-0.092
same,glycan array binding signal (z-score),[29],-0.276
same,glycan array binding signal (z-score),[30],3.75
same,glycan array binding signal (z-score),[31],-0.953
same,glycan array binding signal (z-score),[32],4.49
same,glycan array binding signal (z-score),[33],-0.215
same,glycan array binding signal (z-score),[34],-0.263
